Test results from PubChem BioAssay (NCI).
About 83,000 compounds went through this panel and 20% of them were active in at least one assay; those are over-represented in the sample as a whole.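 Percent growth is the endpoint: 0 to 100 indicates growth inhibition (40 means 60% inhibition), 0 means no net growth, and negative values indicate cell death.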 Unmarked numbers belong to inactive results. Active and inactive are the calls of the source. The calls were made as follows: active = growth percent below 10; inactive = the rest.

Experiments:
Experiment in all cases: NCI-60 one-dose screen, 48 h (100 = growth as untreated, 0 = no growth, -100 = all killed)
Settings in all cases: 10 µM unless noted
NCI-H23 lung = system: NCI-H23 lung
NCI-H226 lung = system: NCI-H226 lung
NCI-H322M lung = system: NCI-H322M lung
HOP-62 NSCLC = system: HOP-62 NSCLC
NCI-H460 lung = system: NCI-H460 lung
HOP-92 NSCLC = system: HOP-92 NSCLC
NCI-H522 lung = system: NCI-H522 lung
A549/ATCC NSCLC = system: A549/ATCC NSCLC
786-0 renal = system: 786-0 renal
COLO 205 colon = system: COLO 205 colon

SMILES | growth (NCI-H23 lung) | growth (NCI-H226 lung) | growth (NCI-H322M lung) | growth (HOP-62 NSCLC) | growth (NCI-H460 lung) | growth (HOP-92 NSCLC) | growth (NCI-H522 lung) | growth (A549/ATCC NSCLC) | growth (786-0 renal) | growth (COLO 205 colon)
C(=C\c1cc(/C=C/c2ccccc2)c2ccccc2n1)/c1ccccc1 | 82.2% | 106% | 120% | 109% | 102% | 84% | 93.4% | 101% | 80.7% | 118%
COc1cc(/C=C/C(=O)c2ccccc2)ccc1Oc1nc(Nc2ccc(F)cc2)nc(N(C)C)n1 | 46.6% | 43% | 61.2% | 78.4% | 18.1% | 28.7% | 29.6% | 52.8% | 39.6% | 36.2%
N#Cc1c(-c2ccc(Br)cc2)nc2n[nH]c(-c3ccc(Br)cc3)c2c1-c1ccc(C(F)(F)F)cc1 | 15% | 21.7% | 43.1% | 40.3% | 3.96% (active) | -17.3% (active) | 10.1% | 27.4% | 27.6% | -70.5% (active)
CCCCCCCCc1ccc(C(=O)Nc2ccc(C)cc2C(=O)O)cc1C | 99.6% | 89.4% | 99.3% | 96.2% | 92.7% | 99% | -0.59% (active) | 85.8% | 104% | 114%
Cc1ccccc1[C@H]1C(C(=O)c2ccc(Cl)cc2)C2(N[C@@H]1c1ccccc1)C(=O)Nc1ccc(Br)cc12 (stereo not given in full) | -3.76% (active) | 25.5% | 39.4% | 31.6% | 3.51% (active) | -21.3% (active) | -17.6% (active) | 2.73% (active) | -40.5% (active) | -34.5% (active)
O=C(NNc1nc2cc(F)ccc2n2c(C(=O)N3CCN(C4CC4)CC3)ccc12)c1ncccn1 | 38.4% | 11.4% | 29.9% | 20% | 8.44% (active) | 69.2% | 67.1% | 24.5% | -9.79% (active) | 7.77% (active)
N#Cc1c(NCc2ccccc2)n[nH]c1Nc1ccccc1 | 58.4% | 50.2% | 65.1% | 88.9% | 44.2% | 62.3% | 82.3% | 31.6% | 63.3% | -8.53% (active)
C=C1CC[C@@H]2[C@]3(C)COC(c4cn[nH]c4-c4ccccc4)O[C@@H]3CC[C@@]2(C)[C@@H]1C/C=C1/C(=O)OCC1O (stereo not given in full) | -27.2% (active) | -30.6% (active) | 83.7% | 63.8% | 18% | -12.4% (active) | 1.15% (active) | 56.1% | -72.8% (active) | -10.8% (active)
COc1cc(-c2cc(-c3cccc(OCC(=O)O)c3)[nH]c(=O)c2C#N)cc(OC)c1OC | 101% | 98.2% | 91% | 99.1% | 111% | 85.4% | 104% | 100% | 95.8% | 119%
COc1ccc(NC(=O)Cn2c(O)c(N=Nc3ccc(S(N)(=O)=O)cc3)c3ccccc32)cc1 | 10.5% | 39.8% | 34.4% | 8.57% (active) | 21.3% | 79.6% | 66.6% | 24.6% | -25.3% (active) | 58.5%
CSc1ccc(C(=O)Nc2ccc3nnn(/C(C#N)=C/c4ccccn4)c3c2)cc1 | -77.8% (active) | -53.4% (active) | 57.9% | -5.88% (active) | -40.1% (active) | -24.8% (active) | -84.6% (active) | 15% | -90.3% (active) | -66.2% (active)
COc1cc(-c2nc3cc(Cl)c(Cl)cc3[nH]2)ccc1OCc1nnc(-c2cccs2)o1 | 47.4% | 54.7% | 75.3% | 77.8% | 38.8% | 69% | 51.8% | 11.7% | 85.8% | 81.9%
CC(C)Sc1nc(NCCc2c[nH]c3ccccc23)c(C#N)c(-c2ccccc2)n1 | 17.9% | 33.8% | 85.4% | 31.9% | 6.33% (active) | 4.4% (active) | 25.4% | 39.6% | 1.53% (active) | 11.9%
C=C1CC[C@@H]2[C@]3(C)COC(c4cn(-c5ccccc5)nc4-c4ccccc4)O[C@@H]3CC[C@@]2(C)[C@@H]1C/C=C1/C(=O)OC[C@H]1O (stereo not given in full) | -84.7% (active) | -90.4% (active) | 29.1% | -68.1% (active) | -75.9% (active) | -88.1% (active) | -88.1% (active) | -22.2% (active) | -61.3% (active) | -90.9% (active)
C=C1CCC2C3(C)COC(c4ccc(F)cc4)OC3CCC2(C)C1C/C=C1/C(=O)OCC1O (stereo not given) | -40.3% (active) | -8.14% (active) | 27% | -3.79% (active) | -39% (active) | -43.7% (active) | -80.7% (active) | 9.65% (active) | -89.2% (active) | -50.6% (active)
COc1ccc2c(c1)C(=N/N=C(\C)c1ccc(OC)c(S(N)(=O)=O)c1)C(=O)N2 | 94.1% | 89.3% | 94% | 89.1% | 101% | 79% | 84% | 94% | 97.9% | 98.7%
COc1ccc(-c2nnc3ccc(N/N=C/c4ccc(O)cc4)nn23)cc1 | 32.5% | 77.5% | 61.9% | 88.4% | 44.3% | 31.3% | 46.7% | 58.5% | 22.9% | 56.5%
CC(C)c1ccc2c(N)c(C(=O)Nc3cccc(C(F)(F)F)c3)sc2n1 | 90.5% | 69.3% | 81.2% | 62.6% | 67.7% | 82.7% | 48.8% | 78.8% | 67.9% | 48.2%
O=C(NNc1nc2cc(F)ccc2n2c(CN3CCCCC3)ccc12)c1cnccn1 | -21.3% (active) | -24.6% (active) | -7.19% (active) | -59.2% (active) | -11.7% (active) | -24.8% (active) | -50.9% (active) | -76.8% (active) | -98.3% (active) | -50.5% (active)
CCCCNC(=S)Nc1ccc(OCc2nc3ccccc3[nH]2)cc1 | 70% | 102% | 80.7% | 69.5% | 69.7% | 96.2% | 36.2% | 49.7% | 62.3% | 95.6%
O=C1Nc2ccc([N+](=O)[O-])cc2C1=Nc1ccccc1 | 106% | 102% | 96.1% | 114% | 109% | 118% | 110% | 130% | 102% | 108%
Cc1cc(=O)oc2cc(OCCOc3ccc(/C=C/C(=O)Nc4ccccc4N)cc3)ccc12 | 46.5% | 24.8% | 63% | 24.1% | 19.5% | 31% | 3.88% (active) | 30.3% | 23.4% | -24.8% (active)
COc1ccc(N2N=C(c3ccc4c(c3)OCO4)CC2c2cccc(NC(=O)CCNS(=O)(=O)c3ccc(Cl)cc3)c2)cc1 (stereo not given) | 32.6% | 30.8% | 51.8% | 50.2% | 22.3% | 32% | -80.7% (active) | 33.4% | 43% | 29.2%
COc1ccc(-c2c(Nn3cnnn3)no[n+]2[O-])cc1 | 58.9% | 83.2% | 63.5% | 75.2% | 39.5% | 26% | -14.3% (active) | 67.1% | 53.6% | 55.1%
OCNc1ccc(-n2cnc3cc(-c4ccc(O)cc4)ccc32)cc1C(F)(F)F | 27% | 51% | 46.3% | 34.9% | 9.72% (active) | 65.1% | -15.7% (active) | 22.4% | 22.7% | 43.5%
CCC(C)(C)c1ccc(OCCCCCCN2CCN(c3ccncc3)CC2)cc1 | 1.24% (active) | 35.6% | 47.6% | 35.1% | -29.7% (active) | -27.8% (active) | 8.93% (active) | 32.8% | -79% (active) | -84.4% (active)
